Measurements: PubChem BioAssay AID1498 (National Center for Advancing Translational Sciences (NCATS), 2009)
Inconclusive results are not listed. Activity calls are given as the source filed them. Calls come from the whole dose curve.

Assay: Confirmation Concentration-Response Assay for Modulators of Lamin A Splicing
Conditions: HeLa lamin A splicing GFP/RFP minigene, Acumen, 48 h; RFP activity: RFP channel at top concentration, at 46.1 µM; ratio activity: GFP/RFP ratio at top concentration, at 46.1 µM; series mostly up to 46.1 µM; GFP activity change, negative = decrease: at the top concentration
Source text: NCGC Assay Overview: Hutchinson-Gilford Progeria Syndrome (HGPS) is a pediatric premature aging disease caused by a spontaneous mutation in the lamin A/C (LMNA) gene. The mutation activates a cryptic splice site in the LMNA pre-mRNA which results in production of a pre-lamin A protein that cannot be processed properly. The mutant protein accumulates in the nucleus and negatively affects numerous cellular functions. Correction of the splicing defect in HGPS patient cells using a targeted oligonucleotide (exo11) leads to reversal of the cellular disease phenotypes. To identify small molecule modulators of aberrant LMNA splicing, a homogenous assay was constructed in HeLa cells that used a GFP containing minigene to report on correction of aberrant splicing in lamin A and a RFP (DsRed2) to report on cell viability, uniformity and nonspecific effects on the assay signal. This assay was adapted to laser-scanning microplate cytometry (Acumen, TTP Labtech) where miniaturization of the assay to a 1,536-well plate format was possible. Select compounds active in the primary screen (AID 1487) were chosen for confirmation based on potency, efficacy, SAR and activity in other assays in PubChem and at NCGC. References: Bowen, W. P.; Wylie, P. G. Application of Laser-Scanning Fluorescence Microplate Cytometry in High Content Screening. Assay Drug Dev Technol 2006;4:209-221. Scaffidi P, Misteli T. Reversal of the cellular phenotype in the premature aging disease Hutchinson-Gilford progeria syndrome. Nat. Med. 2005;11:440-445.
NCGC Assay Protocol Summary: Reagents/Controls: Stable clones expressing DsRed2 and lamin A-EGFP were generated by Cell and Molecular Technologies in S3 HeLa cells. HeLa cells were prepared for the assay when they were 70-90% confluent. The cells were counted and resuspended in Opti-MEM I (no phenol red; Gibco), 2% FBS, 1% penicillin/ streptomycin (Gibco) at concentration of 120 cells/uL concentration. The suspension was passed through a Falcon basket filter with pore size 40um (Beckton Dickson). Control titrations: column […] 1536-well plate contained a sixteen point titration (1:2 dilutions) in duplicate of ancitabine (Sigma: A8598) beginning at 40 uM final concentration. Column 2 contained a sixteen point titration (1:2 dilutions) of cycloheximide beginning at 1.4 mM final concentration. Column 3 contained ancitabine at 40 uM and column 4 contained was the vehicle control (0.5% DMSO final concentration). Assay Steps: 5 uL of HeLa cells were plated in Aurora LoBase black clear bottom (cyclic-olefin polymer) 1536-well plates at a final density of 600 cells/well. Controls and library compounds were added with a 1536-well pin array using the Kalypsys pin-tool. The plates were then incubated for 48 hrs in a cell-culture incubator (37 °C; 5% CO2, 98% humidity). Following incubation the plates were read on the Acumen Explorer using the 488 nm laser. Data was collected on objects between 10 and 100 um in size. Cell objects were defined by a 15 um width x 10 um depth filter. The ratio of the total object intensity in PMT1 (500-530 nm emission; GFP) over PMT3 (575-640 nm emission; RFP) was calculated for analysis. Keywords: NIH Roadmap, MLSCN, MLI, MLSMR, qHTS, NCGC, lamin A, Progeria, RNA splicing.
In the case of `COc1ccc(C=C(c2nc3ccccc3s2)c2nc3ccccc3s2)cc1O`, the “GFP activity change, negative = decrease” value is reported as -13.6% (inactive), the ratio activity is reported as -10.5% and the RFP activity is reported as -2.53%.
For `CC(C)(C)n1nnnc1C(c1ccc2ncccc2c1)N1CCSCC1` (configuration not stated), the RFP activity was -8.12%, the “GFP activity change, negative = decrease” value was -12.4% (inactive) and the ratio activity was -14.8%.
With `Cc1noc(C)c1-c1ccc2ncnc(NCc3ccc(C(C)(C)C)cc3)c2c1` the ratio activity was -12.9%, the RFP activity was -7.69% and the “GFP activity change, negative = decrease” value was -6.32% (inactive).
For `C/C(=N\NC(=O)C(c1ccncc1)N1CCOCC1)c1ccc(Br)cc1` (configuration not stated), the RFP activity was 7.84%, the “GFP activity change, negative = decrease” value was -10.9% (inactive) and the ratio activity was -18.1%.
For `Cc1cc(/C=N/n2cnnc2)c(C)n1-c1cccc(C(=O)O)c1`, the ratio activity was -3.02%, the RFP activity was -18.9% and the “GFP activity change, negative = decrease” value was -22.5% (inactive).
For `COc1ccc(O)c(/C=N/NC(=O)c2ccc(OCc3cccc(Br)c3)cc2)c1`, the ratio activity was -5.52%, the RFP activity was -32.5% and the “GFP activity change, negative = decrease” value was -21.1% (inactive).
With `O=C(Nc1ccc(F)cc1)c1nc[nH]c1C(=O)Nc1ccccc1[N+](=O)[O-]` the ratio activity was -10.8%, the RFP activity was -25.1% and the “GFP activity change, negative = decrease” value was -23.1% (inactive).
For `Cc1cccc(C)c1OC[C@H](C)N`, the “GFP activity change, negative = decrease” value was -32.5% (inactive), the RFP activity was -24.1% and the ratio activity was -11.5%.
With `Cc1ccc(S(=O)(=O)N(CC(=O)Nc2ccccc2C(=O)O)c2cccc(Cl)c2C)cc1` the “GFP activity change, negative = decrease” value was 7.34% (inactive), the RFP activity was 26.8% and the ratio activity was -14.3%.
In the case of `Cc1cc(Nc2ccccc2)nc2cc(O)ccc12`, the RFP activity is reported as 11.6%, the “GFP activity change, negative = decrease” value is reported as -18.1% (inactive) and the ratio activity is reported as -18.8%.
In the case of `O=C(CCCN1CC=C(n2c(=O)[nH]c3ccccc32)CC1)c1ccc(F)cc1`, the “GFP activity change, negative = decrease” value is reported as -20.4% (inactive), the RFP activity is reported as -6.45% and the ratio activity is reported as -13.7%.
For `Cc1noc(C)c1-c1ccc2ncnc(NCc3cccc(-c4ccccc4)c3)c2c1`, the RFP activity was 22.9%, the ratio activity was -27.8% and the “GFP activity change, negative = decrease” value was 1.82% (inactive).
For `Cc1nc2ccc(NC(=O)c3ccc(Cl)c(S(=O)(=O)N(C)c4ccccc4)c3)cc2s1`, the RFP activity was -26.7%, the ratio activity was -11.5% and the “GFP activity change, negative = decrease” value was -33.3% (inactive).
For `O=C(c1ccc(Cl)c(Cl)c1)N1CCC(=O)N(C(COCc2cccc(C(F)(F)F)c2)Cc2ccccc2)CC1` (configuration not stated), the “GFP activity change, negative = decrease” value was -32.8% (inactive), the ratio activity was -24.5% and the RFP activity was 13.3%.
